According to PubChem BioAssay (EPA / NIEHS):
The source made the active and inactive calls. Rule for the calls: active = hit-call score of the fitted dose curve at least 0.9, where 1 is the maximum; inactive = score below 0.9.

What was measured:
Conditions in all cases: primary human HUVEC with PBMC; actives raise or lower the signal
[1] = read-out: Macrophage colony-stimulating factor (MCSF), CSF1 (gene 1435); test: BSK_LPS_MCSF: BioMAP Diversity Plus: LPS Assay for Macrophage colony-stimulating factor (MCSF) Biomarker Activity (AID 2283083)
How it was run: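 HUVEC–PBMC co-culture, M-CSF measured by ELISA 24 h after chemical dosing. Fitted in both directions relative to DMSO as negative control; overt cytotoxicity assessed by SRB total-protein staining in parallel cultures.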

[2] = read-out: Tissue Factor, F3 (gene 2152); test: BSK_LPS_TissueFactor: BioMAP Diversity Plus: LPS Assay for Tissue Factor Biomarker Activity (AID 2283084)
How it was run: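 Human umbilical vein endothelial cells co-cultured with PBMC were dosed with compound. Cell-surface CD142 was measured by ELISA 24 h later. Activity was fitted bidirectionally against DMSO, with SRB total-protein staining in parallel cultures for cytotoxicity.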

CD38, CD38 (gene 952) = test: BSK_SAg_CD38: BioMAP Diversity Plus: SAg Assay for CD38 Biomarker Activity (AID 2283087)
How it was run: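 CD38 quantified by ELISA (fluorescence) in a superantigen-activated endothelial cell–PBMC co-culture at 24 h post-dose. Activity fitted in both directions relative to DMSO; parallel SRB and Alamar Blue cytotoxicity read-outs.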

CD40, CD40 (gene 958) = test: BSK_SAg_CD40: BioMAP Diversity Plus: SAg Assay for CD40 Biomarker Activity (AID 2283088)
How it was run: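 HUVEC plus PBMC co-culture, superantigen-activated, with CD40 read by ELISA 24 h after dosing. Curves fitted in both directions against DMSO. Overt cytotoxicity checked by parallel SRB total-protein staining.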

CD69, CD69 (gene 969) = test: BSK_SAg_CD69: BioMAP Diversity Plus: SAg Assay for CD69 Biomarker Activity (AID 2283089);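 for AC50: cell surface CD69 protein quantified by ELISA with fluorescence detection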
How it was run: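 HUVEC co-cultured with PBMC were dosed with chemical, and CD69 was measured by ELISA with fluorescence read-out 24 h later. Bidirectional curve fitting used DMSO as negative control and activity baseline.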

[3] = read-out: Monocyte Chemoattractant Protein-1 (MCP1), CCL2 (gene 6347); test: BSK_SAg_MCP1: BioMAP Diversity Plus: SAg Assay for Monocyte Chemoattractant Protein-1 (MCP1) Biomarker Activity (AID 2283090)
How it was run: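 Values derive from bidirectional fitting of ELISA-measured MCP1 against DMSO controls. Readings were taken 24 h after dosing human vascular endothelial cells co-cultured with peripheral blood mononuclear cells under superantigen stimulation.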

[4] = read-out: E-selectin (Homo sapiens) (UniProt P16581); test: BSK_SAg_Eselectin: BioMAP Diversity Plus: SAg Assay for Eselectin Biomarker Activity (AID 2283091)
How it was run: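 Human umbilical vein endothelial cells co-cultured with peripheral blood mononuclear cells, SAg system. E-selectin is measured by ELISA 24 h after dosing and fitted bidirectionally against DMSO. Cytotoxicity is checked by SRB staining of parallel cultures.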

[5] = read-out: Monokine induced gamma interferon (MIG), CXCL9 (gene 4283); test: BSK_SAg_MIG: BioMAP Diversity Plus: SAg Assay for Monokine induced gamma interferon (MIG) Biomarker Activity (AID 2283092)
How it was run: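 HUVEC plus human PBMC co-culture, chemicals dosed and MIG (CXCL9) quantified by ELISA at 24 h. Bidirectional curve fitting against DMSO as negative control and baseline, so both gain and loss of signal count as activity.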

[6] = read-out: Vascular cell adhesion molecule 1 (VCAM1), VCAM1 (gene 7412); test: BSK_LPS_VCAM1: BioMAP Diversity Plus: LPS Assay for Vascular cell adhesion molecule 1 (VCAM1) Biomarker Activity (AID 2283086)
How it was run: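 Cells are dosed in an LPS-stimulated endothelial/mononuclear co-culture and, after 24 h, VCAM-1 is quantified by ELISA. Activity in either direction is fitted relative to the DMSO negative control.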

Measured: AC50

E-selectin (Homo sapiens), sequence (P16581 whole entry, looked up): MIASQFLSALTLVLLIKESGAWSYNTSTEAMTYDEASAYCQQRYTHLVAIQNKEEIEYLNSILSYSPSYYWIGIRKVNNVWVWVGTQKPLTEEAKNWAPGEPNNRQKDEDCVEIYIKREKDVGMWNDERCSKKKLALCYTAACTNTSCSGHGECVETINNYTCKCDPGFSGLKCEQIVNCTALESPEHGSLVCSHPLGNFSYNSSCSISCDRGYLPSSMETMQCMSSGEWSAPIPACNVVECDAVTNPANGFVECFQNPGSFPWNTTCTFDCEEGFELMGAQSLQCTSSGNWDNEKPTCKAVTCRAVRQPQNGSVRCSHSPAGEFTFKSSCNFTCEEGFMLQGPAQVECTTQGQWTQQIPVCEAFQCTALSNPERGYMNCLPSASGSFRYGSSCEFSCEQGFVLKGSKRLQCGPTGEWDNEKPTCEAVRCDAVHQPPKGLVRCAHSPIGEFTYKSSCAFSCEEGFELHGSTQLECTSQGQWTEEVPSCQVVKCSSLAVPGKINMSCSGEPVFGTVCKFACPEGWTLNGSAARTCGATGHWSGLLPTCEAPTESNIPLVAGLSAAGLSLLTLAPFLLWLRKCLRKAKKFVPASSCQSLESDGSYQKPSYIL

O=C(O)c1cccnc1
not listed: [6]
inactive: all other assays above

Cc1ccc(C(C)(C)C)c(O)c1
not listed: [6]
inactive: all other assays above

Cn1cnc2c1c(=O)[nH]c(=O)n2C
not listed: CD40, CD40 (gene 958)
inactive: all other assays above

CC(C)(O)c1ccc(CNC(=O)c2cccnc2Oc2ccc(F)cc2)cc1
active: CD38, CD38 (gene 952) 1.19 µM | [3] 1.16 µM | [4] 0.737 µM
inactive: [1] | [2] | CD69, CD69 (gene 969) | [5]

O=Cc1ccccc1C=O
not listed: CD40, CD40 (gene 958)
inactive: all other assays above

CC(=O)[C@@]1(O)CC[C@H]2[C@@H]3CCC4=CC(=O)CC[C@]4(C)[C@H]3CC[C@@]21C
not listed: CD40, CD40 (gene 958)
inactive: all other assays above

CCCCCCCC(=O)OC
inactive: all assays above

COc1ccc(OC(F)(F)F)cc1CN[C@H]1CCCN[C@H]1c1ccccc1
active: [6] 14.6 µM | CD69, CD69 (gene 969) 20 µM
not listed: CD40, CD40 (gene 958)
inactive: all other assays above

N[C@@H](Cc1c[nH]c2ccccc12)C(=O)O
inactive: all assays above

Cc1cc(SC2=C(O)C[C@@](CCc3ccc(N)cc3)(C(C)C)OC2=O)c(C(C)(C)C)cc1CO
not listed: [6]
inactive: all other assays above

CN(C)CCCN(C)CCCN(C)C
not listed: [6]
inactive: all other assays above

OCC(O)CO
not listed: CD40, CD40 (gene 958)
inactive: all other assays above

COc1ccc(C(=O)Nc2nc3ccccc3c(NCc3ccccc3)c2C#N)cc1
active: [1] 3.97 µM
not listed: CD40, CD40 (gene 958) | [6]
inactive: all other assays above

CC1=C(C)S(=O)(=O)CCS1(=O)=O
active: [4] 3.97 µM
not listed: CD40, CD40 (gene 958) | [6]
inactive: all other assays above

CN(C)C(=O)NC1(c2ccccc2)CCN(CCC[C@]2(c3ccc(Cl)c(Cl)c3)CCCN(C(=O)c3ccccc3)C2)CC1
not listed: CD40, CD40 (gene 958) | [6]
inactive: all other assays above

NC1CCCCC1
not listed: CD40, CD40 (gene 958)
inactive: all other assays above

CCCCCCCCCC[N+](C)(C)[O-]
not listed: CD40, CD40 (gene 958) | [6]
inactive: all other assays above

O=C1O[C@H]([C@H](O)CO)C(O)=C1O
not listed: CD40, CD40 (gene 958)
inactive: all other assays above

NC(=Nc1ccccc1)Nc1ccccc1
active: [1] 5.45 µM
not listed: [4]
inactive: all other assays above

CN(C)C(=O)NC1(c2ccccc2)CCN(CC[C@@]2(c3ccc(F)c(F)c3)CN(C(=O)c3ccccc3)CCO2)CC1
not listed: CD40, CD40 (gene 958)
inactive: all other assays above

CCCCCCC(CCCCCCCCCCC(=O)OCC(COC(C)=O)OC(C)=O)OC(C)=O (centres undefined)
not listed: [6]
inactive: all other assays above

CC(C)COC(=O)CCCCC(=O)OCC(C)C
not listed: [6]
inactive: all other assays above

C=CCc1ccc(OC)c(OC)c1
not listed: CD40, CD40 (gene 958)
inactive: all other assays above

S=c1[nH]c2ccccc2s1
active: [2] 2.23 µM
not listed: CD40, CD40 (gene 958)
inactive: all other assays above
